# According to PubChem BioAssay (EPA / NIEHS):
# Calls of active or inactive are those of the source. Rule for the calls: active = hit-call score of the fitted dose curve at least 0.9, where 1 is the maximum; inconclusive = response in the unintended direction; inactive = score below 0.9.
# Test: LTEA_HepaRG_LDH_cytotoxicity: Cytotoxicity Assessment in the Life Technologies and Expression Analysis (LTEA) Assay (AID 2283563)
# Summary of the method: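 LDH release into culture medium read after 48 h chemical treatment of HepaRG cells. Duplicate wells, eight-point half-log series topping at 100 uM, 0.5% DMSO vehicle and baseline.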
row,SMILES,outcome
1,CNC(=O)N(C)c1nnc(C(C)(C)C)s1,inactive
2,Clc1nc(Cl)nc(Nc2ccccc2Cl)n1,inactive
3,Nc1cnn(-c2ccccc2)c(=O)c1Cl,inactive
4,COP(=O)(OC)O/C(C)=C/C(=O)N(C)C,inactive
5,CCNC(=O)NC(=O)C(C#N)=NOC,inactive
6,CC(C)=CC1C(C(=O)OCc2coc(Cc3ccccc3)c2)C1(C)C (stereo not given),inactive
7,CN/C(=N\[N+](=O)[O-])NCc1cnc(Cl)s1,inactive
8,CN=C=S,inactive
9,CC(C)Nc1nc(Cl)nc(NC(C)C)n1,inactive
10,Cc1cnc(C2=NC(C)(C(C)C)C(=O)N2)c(C(=O)O)c1 (stereo not given),inactive
11,CCCC(=NOCC)C1=C(O)CC(CC(C)SCC)CC1=O (stereo not given),inactive
12,CCOP(=S)(OCC)Oc1nc(Cl)n(C(C)C)n1,inactive
13,CCOc1cc(C(C)(C)C)ccc1C1COC(c2c(F)cccc2F)=N1 (stereo not given),inactive
14,N#CN=C1SCCN1Cc1ccc(Cl)nc1,inactive
15,COC(=O)c1c(C(F)F)nc(C(F)(F)F)c(C2=NCCS2)c1CC(C)C,inactive
16,O=P(O)(O)CCCl,inactive
17,Clc1cccc(C(Cl)(Cl)Cl)n1,inactive
18,COc1cc(Cl)c(OC)cc1Cl,inactive
19,CC(C)C1(C)N=C(c2ncccc2C(=O)O)NC1=O (stereo not given),inactive
20,CC1(C)CON(Cc2ccccc2Cl)C1=O,inactive
21,COC(=O)NC(=S)Nc1ccccc1NC(=S)NC(=O)OC,inactive
22,CCOc1nc(C(Cl)(Cl)Cl)ns1,inactive
23,COCc1cnc(C2=NC(C)(C(C)C)C(=O)N2)c(C(=O)O)c1 (stereo not given),inactive
24,CCSC(=O)N1CCCCCC1,inactive
25,O=C(O)c1c(Cl)ccc2cc(Cl)cnc12,inactive
